Read-outs that look alike come from different tables or passages of the source.

For one assay, the system named is GRK7. The following applies: concentration: 1 μM, replicates: in singlicate; n = 1.
The test system of a further assay is GSK3A. To be noted: concentration: 1 μM, replicates: in singlicate; n = 1.
The next assay deals with GSK3B. To be noted: n = 1.
The subject of the next assay is T1, HASPIN.
T1 construct: gene GSG2
To be noted: concentration: 1 μM, replicates: in singlicate; n = 1.

The test system of the next assay is HCK. To be noted: concentration: 1 μM, replicates: in singlicate; n = 1.
The subject of another assay is HIPK1. The following applies: concentration: 1 μM, replicates: in singlicate; n = 1.
The test system of a further assay is HIPK2. The following applies: concentration: 1 μM, replicates: in singlicate; n = 1.
Another assay has as its system HIPK3. To be noted: concentration: 1 μM, replicates: in singlicate; n = 1.
The subject of the next assay is HIPK4. The following applies: concentration: 1 μM, replicates: in singlicate; n = 1.
The subject of another assay is HPK1. The following applies: concentration: 1 μM, replicates: in singlicate; n = 1.
In another assay the test system is HUNK. To be noted: concentration: 1 μM, replicates: in singlicate; n = 1.
For another assay, the system named is ICK. To be noted: concentration: 1 μM, replicates: in singlicate; n = 1.
In the next assay the test system is IGF1R. The following applies: concentration: 1 μM, replicates: in singlicate; n = 1.
For another assay, the system named is T2, IKK-alpha.
T2 construct: gene CHUK
To be noted: concentration: 1 μM, replicates: in singlicate; n = 1.

For a further assay, the system named is T3, IKK-beta.
T3 construct: gene IKBKB
To be noted: concentration: 1 μM, replicates: in singlicate; n = 1.

For the next assay, the system named is T4, IKK-epsilon.
T4 construct: gene IKBKE
To be noted: concentration: 1 μM, replicates: in singlicate; n = 1.

A further assay deals with INSRR. The following applies: concentration: 1 μM, replicates: in singlicate; n = 1.
The test system of another assay is INSR. The following applies: concentration: 1 μM, replicates: in singlicate; n = 1.
The next assay relates to IRAK1. To be noted: concentration: 1 μM, replicates: in singlicate; n = 1.
The test system of another assay is IRAK3. The following applies: concentration: 1 μM, replicates: in singlicate; n = 1.
Where [1] appears, read: concentration: 1 μM, replicates: in singlicate.
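Further: KINOMEscan kinase panel screen.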

On to `COc1ccc(Nc2nccc(NCCNC(=O)Nc3ccccc3F)n2)cc1` [GSK1379901], for which the “%Inh” value was 0% in the assay on GRK7; 30% in the assay on GSK3A; 13% in the assay with GSK3B (setting [1]); 0% in the assay on HASPIN; 0% with HCK; 0% in the assay with HIPK1. Moreover, the “%Inh” value with HIPK2 worked out at 0%; with HIPK3 it was 7%; in the assay with HIPK4, 0%; in the assay on HPK1, 36%; in the assay with HUNK, 9%; with ICK, 0%. Moreover, the “%Inh” value in the assay on IGF1R is given as 10%; in the assay on IKK-alpha, 0%; in the assay on IKK-beta, 11%; in the assay on IKK-epsilon it was 12%; in the assay on INSRR it was 0%; in the assay on INSR it was 0%. Moreover, the “%Inh” value in the assay on IRAK1 came to 36%; with IRAK3, 8%.

On to `COc1cc2ncn(-c3cc(OCC4CCCO4)c(C(N)=O)s3)c2cc1OC` (stereo not shown) [GSK204607], for which the “%Inh” value turned out to be 0% in the assay on GRK7; 20% in the assay with GSK3A; 0% in the assay with GSK3B (setting [1]); 26% in the assay on HASPIN; 0% in the assay with HCK; 7% in the assay on HIPK1. For the same compound, the “%Inh” value with HIPK2 is on record as 0%; with HIPK3, 17%; with HIPK4 it was 52%; in the assay on HPK1, 15%; in the assay with HUNK, 0%; with ICK, 0%. The “%Inh” value with IGF1R was 6%; in the assay with IKK-alpha, 0%; in the assay with IKK-beta, 0%; with IKK-epsilon, 24%; in the assay on INSRR it was 0%; in the assay with INSR, 0%. In addition, the “%Inh” value with IRAK1 and with IRAK3 was 0% in each case.

With `Nc1nc(-c2nccs2)c(-c2ccnc3ccccc23)s1` [GW693542], the “%Inh” value worked out at 0% with GRK7; 5% in the assay on GSK3A; 14% in the assay with GSK3B (setting [1]); 0% in the assay with HASPIN; 0% in the assay on HCK; 3% in the assay on HIPK1. Besides, the “%Inh” value with HIPK2 was 0%; in the assay with HIPK3 it was 21%; in the assay on HIPK4 it was 0%; in the assay with HPK1 it was 30%; in the assay with HUNK, 23%; in the assay with ICK, 0%. In addition, the “%Inh” value in the assay with IGF1R came out at 10%; in the assay with IKK-alpha it was 0%; in the assay on IKK-beta it was 9%; in the assay with IKK-epsilon, 31%; in the assay with INSRR, 0%; with INSR, 0%. Also, the figures for the “%Inh” value in the assay with IRAK1 and with IRAK3 were 18% and 7%, respectively.

As to `O=c1cc(N2CCOCC2)nc2n(Cc3cccc(Cl)c3Cl)ccn12` [GSK2286295], the “%Inh” value stood at 0% in the assay with GRK7; 8% in the assay on GSK3A; 12% in the assay with GSK3B (setting [1]); 1% in the assay on HASPIN; 0% with HCK; 13% in the assay with HIPK1. The “%Inh” value was 0% in the assay with HIPK2; 14% in the assay with HIPK3; 28% in the assay on HIPK4; 31% in the assay with HPK1; 0% in the assay on HUNK; 3% in the assay with ICK. The “%Inh” value worked out at 12% in the assay on IGF1R; 0% in the assay on IKK-alpha; 25% in the assay with IKK-beta; 10% in the assay with IKK-epsilon; 0% in the assay with INSRR; 5% in the assay on INSR. The figures for the “%Inh” value in the assay with IRAK1 and in the assay with IRAK3 were 0% and 3%, respectively.

`Fc1cccc(COc2nnc(-c3ccc4c(c3)CCO4)o2)c1`: the “%Inh” value with GRK7 was 8%; with GSK3A, 0%; in the assay on GSK3B (setting [1]), 9%; with HASPIN, 44%; with HCK, 0%; in the assay with HIPK1, 25%. In addition, the “%Inh” value in the assay with HIPK2 was found to be 23%; with HIPK3 it was 0%; in the assay with HIPK4, 3%; in the assay with HPK1, 0%; with HUNK, 7%; in the assay on ICK it was 0%. Moreover, the “%Inh” value was determined as 2% in the assay on IGF1R; 21% with IKK-alpha; 7% in the assay with IKK-beta; 0% in the assay with IKK-epsilon; 0% in the assay on INSRR; 0% with INSR. Moreover, the entries for the “%Inh” value in the assay with IRAK1 and in the assay with IRAK3 were 44% and 0%, respectively.

As for `Fc1cc(Cl)ccc1Nc1ccnc2cc(I)ccc12` [GW551191], the “%Inh” value came out at 0% with GRK7; 26% in the assay on GSK3A; 3% with GSK3B (setting [1]); 0% with HASPIN; 0% in the assay on HCK; 0% with HIPK1. Moreover, the “%Inh” value with HIPK2 was 0%; in the assay on HIPK3 it was 0%; in the assay with HIPK4, 0%; in the assay on HPK1 it was 35%; in the assay on HUNK, 45%; in the assay with ICK, 1%. In addition, the “%Inh” value in the assay with IGF1R is 6%; with IKK-alpha, 1%; with IKK-beta, 11%; in the assay on IKK-epsilon, 19%; in the assay on INSRR it was 0%; in the assay with INSR, 0%. Moreover, the “%Inh” value stood at 32% with IRAK1 and 11% in the assay with IRAK3.

For the compound `Cl.c1ccc(-c2n[nH]cc2-c2ccnc(-c3ccc(CN4CCOCC4)cc3)c2)nc1` [GW776245], the “%Inh” value in the assay on GRK7 came out at 0%; in the assay with GSK3A, 0%; with GSK3B (setting [1]), 0%; in the assay on HASPIN, 0%; in the assay on HCK, 13%; in the assay on HIPK1 it was 54%. For the same compound, the “%Inh” value in the assay on HIPK2 came to 0%; with HIPK3, 0%; in the assay on HIPK4 it was 17%; in the assay on HPK1, 64%; in the assay with HUNK, 2%; with ICK, 0%. Further, the “%Inh” value in the assay on IGF1R, in the assay on IKK-alpha, in the assay on IKK-beta, in the assay with IKK-epsilon, in the assay with INSRR and in the assay with INSR was 0% throughout. Also, the “%Inh” value with IRAK1 and in the assay on IRAK3 was 0% throughout.

Consider `Cc1ccc(C(=O)Nc2ccc(Nc3ccnc4cc(-c5ccccn5)ccc34)cc2O)cc1.Cl` [GW440146], for which the “%Inh” value with GRK7 was determined as 0%; in the assay with GSK3A, 7%; with GSK3B (setting [1]) it was 4%; in the assay with HASPIN, 30%; with HCK, 72%; with HIPK1 it was 8%. Besides, the “%Inh” value with HIPK2 is on record as 0%; with HIPK3 it was 4%; in the assay with HIPK4, 0%; in the assay with HPK1, 34%; with HUNK it was 23%; in the assay with ICK, 0%. Besides, the “%Inh” value is listed as 18% in the assay with IGF1R; 0% in the assay on IKK-alpha; 0% with IKK-beta; 16% in the assay on IKK-epsilon; 0% with INSRR; 1% in the assay with INSR. Further, the figures for the “%Inh” value in the assay on IRAK1 and in the assay with IRAK3 were 28% and 3%, respectively.

Take `Cn1ccc2ncnc(Oc3cccc(C(=O)Nc4ccccc4)c3)c21`: the “%Inh” value came out at 21% in the assay on GRK7; 24% with GSK3A; 2% with GSK3B (setting [1]); 37% in the assay on HASPIN; 8% in the assay with HCK; 0% in the assay with HIPK1. For the same compound, the “%Inh” value is 30% with HIPK2; 5% with HIPK3; 0% in the assay with HIPK4; 2% in the assay with HPK1; 0% in the assay on HUNK; 8% in the assay on ICK. The “%Inh” value in the assay with IGF1R is reported as 2%; in the assay with IKK-alpha it was 22%; with IKK-beta it was 15%; in the assay on IKK-epsilon it was 7%; with INSRR, 0%; in the assay with INSR, 16%. In addition, the “%Inh” value in the assay with IRAK1 and with IRAK3 was 0% in each case.

For `CCCc1ccc(S(=O)(=O)NC2CCN(c3ccnc(Nc4ccc(F)cc4)n3)C2)cc1` (stereo not shown) [GSK1379715], the “%Inh” value is given as 0% in the assay on GRK7; 2% in the assay on GSK3A; 21% in the assay with GSK3B (setting [1]); 0% in the assay with HASPIN; 0% with HCK; 0% in the assay on HIPK1. In addition, the “%Inh” value in the assay with HIPK2 is reported as 0%; in the assay with HIPK3 it was 0%; with HIPK4 it was 0%; in the assay on HPK1 it was 37%; in the assay on HUNK, 5%; in the assay on ICK, 0%. Besides, the “%Inh” value is reported as 0% in the assay with IGF1R; 33% with IKK-alpha; 36% with IKK-beta; 0% in the assay on IKK-epsilon; 0% in the assay on INSRR; 1% in the assay on INSR. The “%Inh” value with IRAK1 is recorded as 36%; with IRAK3, 0%.

As to `COc1ccc(C2=C(Nc3cccc(C(=O)O)c3)C(=O)NC2=O)cc1` [SB-390765], the “%Inh” value was determined as 12% in the assay on GRK7; 7% with GSK3A; 31% in the assay with GSK3B (1 µM); 28% in the assay with HASPIN; 8% in the assay with HCK; 8% with HIPK1. For the same compound, the “%Inh” value in the assay with HIPK2 is reported as 16%; in the assay on HIPK3 it was 21%; in the assay with HIPK4, 21%; in the assay with HPK1 it was 0%; in the assay on HUNK it was 19%; in the assay on ICK it was 29%. Moreover, the “%Inh” value in the assay on IGF1R is reported as 0%; with IKK-alpha, 16%; with IKK-beta, 23%; with IKK-epsilon it was 3%; with INSRR, 4%; with INSR it was 13%. The “%Inh” value in the assay with IRAK1 is listed as 28%; in the assay on IRAK3, 0%.

Source of the values: PMC5540273 (PLoS ONE, 2017).
